# Screens as filed in PubChem.
# GLP-1R agonist: qHTS of GLP-1 Receptor Agonists. 380,000 tested, 0.007% active. Glucagon-like peptide 1 receptor (Homo sapiens), P43220. Potency, µM (doses to about 45.6 µM), for the others: at the top dose activation, actives largely listed as activators. AID 624172, 2012. HEK293 GLP-1R CRE-luciferase, luminescence, 4-6 h; cells express a hypersensitive GLP-1R form; further: potency means the concentration at half of the fitted maximal effect; % of control where 0% means no effect
# Target sequence (P43220 whole entry, looked up): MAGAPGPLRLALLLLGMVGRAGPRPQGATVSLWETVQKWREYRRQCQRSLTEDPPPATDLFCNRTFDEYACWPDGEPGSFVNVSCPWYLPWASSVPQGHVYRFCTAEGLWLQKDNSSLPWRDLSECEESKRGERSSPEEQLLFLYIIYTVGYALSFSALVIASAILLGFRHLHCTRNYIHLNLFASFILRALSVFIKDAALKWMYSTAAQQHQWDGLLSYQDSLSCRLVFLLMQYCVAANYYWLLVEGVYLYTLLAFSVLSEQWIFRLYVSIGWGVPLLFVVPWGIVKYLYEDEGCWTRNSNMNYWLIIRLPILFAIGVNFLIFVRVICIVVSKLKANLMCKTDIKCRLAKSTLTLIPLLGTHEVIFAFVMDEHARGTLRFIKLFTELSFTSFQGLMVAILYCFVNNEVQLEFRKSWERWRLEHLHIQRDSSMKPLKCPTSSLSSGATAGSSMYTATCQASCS
# GLP-1R inv ag: qHTS of GLP-1 Receptor Inverse Agonists (Inhibition Mode). 410,000 tested, 1.6% active. AID 624417, 2012. Glucagon-like peptide 1 receptor (Homo sapiens), P43220. HEK293 GLP-1R CRE-luciferase, luminescence, 24 h; GLP-1R form is constitutively active. Potency, µM (top dose mostly 38.3 µM), without a hit: at the top dose activity change, negative = inhibition, most hits filed as inhibitors; further: potency means the concentration at half of the fitted maximal effect; on the % scale 0 is the no-effect control and ±100 the full control effect; nearly all actives have a fitted effect of over 55% in size
#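 HEK293 cells stably co-expressing constitutively active GLP-1R and a cAMP-responsive luciferase reporter were seeded in DMEM with 10% Nu serum, given compounds after 12 h, and incubated 24 h at 37 deg C. Luminescence was then read.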
# D3 ag: qHTS of D3 Dopamine Receptor Agonist: qHTS. D3R DiscoveRx beta-arrestin cells, luminescence, 90 min. AID 652048, 2013. 410,000 tested, 0.58% active. D(3) dopamine receptor (Homo sapiens), P35462. max activation, %; in the data active means max activation above about 30%; further: 0% is about no effect
#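 Cells at 1500/well, incubated overnight, then treated with pinned compounds (dopamine as control) for 90 min at 37 degrees C. DiscoveRx reagent added for 30 - 60 minutes at room temperature; luminescence read.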
# DRD3 antagonist: qHTS of D3 Dopamine Receptor Antagonist: qHTS | AID 652054, 2013 | D(3) dopamine receptor (Homo sapiens), P35462 | D3R cells, DiscoveRx beta-arrestin luminescence, antagonist mode; hits give low values | max response, negative = inhibition, % | 360,000 tested, 2.5% active; in the data active means max response below about -50%; inconclusive means no clear call, values can overlap the other calls; further: on the % scale 0 is the no-effect control and ±100 the full control effect
#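 Cells expressing the human receptor were seeded at 1500 cells/well, incubated overnight at 37 degrees C in 5% CO2, then exposed to library compounds with dopamine controls for 90 minutes at 37 degrees C before luminescent detection.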
# * hit, by the source's call; ? = inconclusive; · = no result shown; [ ] = another dose, or the depositor's remark. Rows were chosen to be rich in hits. Some 4.3% of all compounds tested hit in one or more screens of this group. Unless noted, the call rests on the fitted dose curve; in most records, active means well fitted curve in the direction sought with a large enough effect; inconclusive means small, poorly fitted or top-dose-only effect, or another doubt; inactive means no such curve, though single readings can be large; an effect the other way counts as inactive or inconclusive.
SMILES,GLP-1R agonist,GLP-1R inv ag,D3 ag,DRD3 antagonist
COc1cc(OC)c(OC)cc1CNCCCSc1nnnn1C,·,3%,-9,·
Cc1cc(Cl)ccc1NC(=O)CN1C(=O)COc2ccc(S(=O)(=O)Nc3ccccc3)cc21,-4%,?,-14,·
CC(C)(C)n1nnnc1C(c1ccccc1)N1CCN(C(=O)c2ccco2)CC1 (configuration not stated),-2%,11%,56*,0
CCCOc1ccc(CCc2n[nH]c(=S)n2Cc2ccccc2)cc1,1%,8.9µM*,0,-55*
COCCS(=O)(=O)N(Cc1ccc(Br)cc1)[C@@H](C)C(=O)OC,0%,3%,1,-4
Cc1ccc(Nc2cc(C)nc(NCc3ccccc3)n2)cc1,11%,?,-7,-15
CCOc1ccc(C(=O)NCc2nc3cccnc3n2Cc2cccc(OC)c2)cc1,·,-9%,2,·
Cc1ccc(C(CC(=O)Nc2ccc(C)cc2C)N2Cc3ccccc3C2=O)cc1 (configuration not stated),-7%,?,-5,·
CC1=C(C)/C(=N\OS(=O)(=O)c2ccccc2)C=CC1=O,-11%,?,-5,-89*
CCN(Cc1ccccc1)S(=O)(=O)c1ccc(F)c(C(=O)Nc2ccc(C(C)C)cc2)c1,·,-8%,-2,·
O=C(COC(=O)/C=C/c1cc(Br)ccc1F)Nc1ccc2[nH]c(=O)[nH]c2c1,11%,4%,88*,-10
COc1cccc(OCc2cc(C(=O)N3CCN(c4ccccc4OC)CC3)no2)c1,-8%,?,-19,-63*
COc1ccc(CNC(=O)c2[nH]c(C(F)(F)F)nc2-c2ccccc2)cc1OC,2%,12%,-9,-58*
N#C/C(=C(/O)COC(=O)CSc1ccc2ccccc2c1)c1nc2ccccc2[nH]1,-17%,7.9µM*,0,-13
CCCCNc1c(-c2ccc(-c3ccc(OC)cc3)c(OC)c2)nc2ccccn12,-10%,?,102*,188
CSc1ccc(CCNC(=O)Cn2c(C)c3cnn(-c4ccccc4)c(=O)c3c2C)cc1,·,-5%,0,·
C=CCOc1cccc(C2/C(=C(/O)c3ccc(Cl)cc3)C(=O)C(=O)N2CCN2CCOCC2)c1 (configuration not stated),-6%,-9%,0,-56*
CC(NNC(=O)c1ccccc1)c1ccccc1 (configuration not stated),4%,·,3,·
CCCCCCC(C)OC(=O)Nc1cccc2ccccc12 (configuration not stated),9%,8.9µM*,2,46
O=C(CSc1nc2c([nH]c3ccccc32)c(=O)n1-c1cccc(Cl)c1)NCC1CCCO1 (configuration not stated),-3%,2%,-6,·
CN(C)CCNC(=O)c1cccc2nc3c(ccc4ccccc43)nc12,-10%,8.9µM*,-23,-28
CC(C)c1ccc(Nc2nc(N3CCOCC3)nc(N3CCOCC3)n2)cc1,-1%,?,-10,-74*
O=C1[C@H]2[C@@H](c3ccc(F)cc3)N3C(=O)N(c4cccc(F)c4)C(=O)[C@@]3(Cc3ccccc3)[C@H]2C(=O)N1C1CCCCC1,-4%,?,-35,-13
Cc1cccn2c(=O)c3cc(C(=O)NCc4ccccc4)c(=N)n(CCOCCO)c3nc12,8%,18%,-3,·
Cc1cccc(NC(=O)Cn2c(=O)c3cccn3c3ccccc32)c1C,·,7%,10,·
SMILES,GLP-1R agonist,GLP-1R inv ag,D3 ag,DRD3 antagonist
Cc1ccc([C@@H]2CC=C(C(=O)O)[C@H](c3ccc(Cl)cc3)N2S(=O)(=O)c2ccccc2C)cc1,-3%,8.9µM*,-44,-61*
O=C(CCl)Nc1ccc(-c2ccccc2)cc1,-4%,10µM*,-3,-21
CCN1CCN(c2cc(C)c3cc(NC(=S)NCCN(C)C)ccc3n2)CC1,-3%,3.5µM*,-11,-13
COC(=O)c1ccc(NC(=S)NC2CCCCC2C)cc1 (configuration not stated),0%,10µM*,-22,-14
COc1ccccc1N(C(C)=O)C1=C(Cl)C(=O)c2ccccc2C1=O,-11%,?,-14,-137*
CCN(CC)CC(O)Cn1c2ccccc2c2ccccc21 (configuration not stated),18%,?,1,-8
O=S(=O)(c1ccc(Br)s1)N1CCN(c2ccccn2)CC1,3%,-5%,-4,?
O=C(NNC(=O)C1CCCO1)c1ccc(F)cc1 (configuration not stated),2%,1%,10,25
COc1cc2oc3cc(C#Cc4ccc(N)cc4)ccc3c(=O)c2cc1OC,-3%,-45%,57*,103
Cc1ccc(Nc2nc(N3CCOCC3)nc(N3CCOCC3)n2)cc1,-4%,0%,-2,9
Cc1nc(SCC(=O)c2ccc(F)cc2)c([N+](=O)[O-])[nH]1,-2%,15%,-5,19
O=c1cc(CO)oc(C(Nc2ccccn2)c2cccc(F)c2)c1O (configuration not stated),-5%,3%,1,?
O=c1cc(N2CCN(c3ccc(F)cc3)CC2)[nH]c(=O)n1-c1cccc(Br)c1,·,-23%,1,·
O=[N+]([O-])c1ccc(O)c2ncccc12,0%,?,-30,-68*
CC1CCCN(S(=O)(=O)c2cc3c4c(c2)CC(=O)N4CCC3)C1 (configuration not stated),·,-17%,-15,·
COc1cc(NC(=O)Cn2c(=O)cc(C)c3c(C)nn(-c4ccc(C)cc4)c32)cc(OC)c1,·,28%,-16,·
Cc1ccc(Cl)cc1N1CCN(C(=O)c2cc3c(-c4ccccc4F)nn(C)c3s2)CC1,·,?,18,·
S=C(Nc1ccc(Cl)cc1)NC1CC2CCCC(C1)N2C1CCCC1 (configuration not stated),-14%,8.9µM*,-15,-19
Cc1cc(C)c2c(=O)cc(C(=O)Nc3sc4c(c3C(=O)NCc3cccnc3)CCCC4)oc2c1,·,9%,2,·
